TIM10 inh = growth inhibitors of isogenic TIM10 control yeast, primary screen, counter-screen for tim10-1 yeast inhibitor project, luminescence, uHTS. S. cerevisiae TIM10 strain growth, BacTiter-Glo luminescence, 24 h. inhibition, % at 10 µM. 330,000 compounds, 1.4% hits;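 active = inhibition of 40% or more at the single tested concentration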;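 note: wild-type TIM10 isogenic control strain grown at permissive 25 °C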
PfHsp90 set2 = growth inhibition of PfHsp90-expressing yeast, primary screen, antimalarial PfHsp90 inhibitor project, S. cerevisiae, BacTiter-Glo luminescence, single point, set 2; 310,000 compounds, 0.32% hits; BacTiter-Glo ATP, 48 h; yeast lacking PDR1 and PDR3 efflux regulators; AID 504621, 2011; inhibition, % at 9.4 µM;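 active = every replicate shows inhibition above about 80%, whatever the replicate mean, limit read from the data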;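 note: 0% = DMSO neutral controls and 100% = 20 µM radicicol positive controls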
SKKanGAS inh = S. pyogenes SKKanGAS growth inhibitors in kanamycin, primary screen, streptokinase expression inhibitor project, SKKanGAS strain, BacTiter-Glo luminescence; 6 h; inhibition, % at 7.5 µM; 300,000 compounds, 1.3% hits; AID 1662, 2009;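 active = mean replicate score, as percent of positive control median, at least 50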;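 note: strain carries kanamycin resistance gene driven by streptokinase promoter and grows in 40 µg/ml kanamycin; loss of luminescence reflects streptokinase promoter inhibition or plain growth inhibition; 0% = median of DMSO wells and 100% = positive control at its reference dose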
Calb FLC = C. albicans growth inhibition with fluconazole, primary screen, CaCi-2 strain, Alamar Blue fluorescence | AID 1979, 2009 | growth inhibition, % (test concentration not listed) | C. albicans CaCi-2 (fluconazole-resistant clinical isolate) + fluconazole, 48 h | 300,000 compounds, 0.57% hits;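 active = growth inhibition above about 58% in most replicates, limit read from the data, passing the limit was not always enough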;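 note: all wells also contain fluconazole at 8 µg/ml as a sub-toxic cotreatment; 0% = median of DMSO wells and 100% = median of geldanamycin control wells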
tim23-1 inh = growth inhibitors of tim23-1 mutant yeast, primary screen, luminescence, uHTS | S. cerevisiae tim23-1 growth, BacTiter-Glo luminescence, 24 h | inhibition, % at 20 µM | 330,000 compounds, 1.3% hits;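 active = growth inhibition of the mutant yeast at or above 50%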;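 note: temperature-sensitive mutant grown at 25 °C; plate controls were DMSO-treated mutant yeast for no effect and medium wells lacking yeast for full effect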
tim10-1 inh = growth inhibitors of tim10-1 mutant yeast, primary screen, luminescence, uHTS. S. cerevisiae tim10-1 ts strain growth, BacTiter-Glo, 24 h. inhibition, % at 20 µM. 330,000 compounds, 2.2% hits;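 active = inhibition of at least 40%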;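 note: mutant grown at 25 °C; 0% = DMSO wells with yeast and 100% = wells holding no yeast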
tim10 confirm = growth inhibitors of wild-type TIM10 yeast, confirmation, counter-screen for tim10-1 synthetic lethality project, single concentration, luminescence, S. cerevisiae | shares compounds with TIM10 inh | S. cerevisiae tim10 strain growth, BacTiter-Glo luminescence, 24 h | inhibition, % at 10 µM | 4,600 compounds, 63% hits;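 active = inhibition of yeast growth at or above a set limit in either of two replicates at 10 µM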;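 note: this counterscreen used the strain with wild-type TIM10; 0% = yeast with DMSO and 100% = medium wells lacking yeast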
tim23-1 conf = tim23-1 mutant yeast growth inhibitors, confirmation, luminescence, single concentration. shares compounds with tim23-1 inh. S. cerevisiae tim23-1 growth, BacTiter-Glo luminescence, 24 h. inhibition, % at 20 µM. 4,400 compounds, 83% hits;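 active = inhibition above about 39% in either of two replicate wells at 20 µM, limit read from the data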;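 note: temperature-sensitive tim23-1 mutant grown at 25 °C; 0% = DMSO wells with yeast and 100% = medium wells without yeast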
* marks the source's active call; other numbers are inactive results; ? = inconclusive; . = no result given. Only some compounds are listed: those with a hit (about 4.7% of all), similar ones and a draw of the others.

SMILES	TIM10 inh	PfHsp90 set2	SKKanGAS inh	Calb FLC	tim23-1 inh	tim10-1 inh	tim10 confirm	tim23-1 conf
O=C(CSc1nnnn1-c1ccccc1)Nc1ncc(Cc2ccccc2Cl)s1	16.7	-7.0	-17.7	2.3	3.0	9.1	.	.
Cc1cccc(C)c1N=Nc1c(C)cc(O)cc1C	46.8*	112.3*	22.7	-0.6	63.5*	24.2	64.8*	-0.6
O=C(O)c1cc([N+](=O)[O-])ccc1NCCCc1ccccc1	-6.2	-13.4	24.9	.	23.5	1.3	.	.
Oc1ccc(/C=N/Nc2ncc(Br)cn2)c(O)c1	67.0*	-19.7	-6.8	1.7	70.1*	31.5	-26.5	66.9*
Nn1c(SCC(=O)Nc2ccc(N3CCOCC3)cc2)nnc1-c1cccc(F)c1	2.7	30.9	.	.	12.0	-12.8	.	.
CC(C)(C)c1csc(Sc2ncccc2[N+](=O)[O-])n1	18.4	-14.0	-4.0	-1.8	32.3	3.9	.	.
NNC(=O)c1cc2cc(OC(F)(F)F)ccc2[nH]1	50.4*	24.9	15.9	7.1	57.6*	28.6	40.4*	49.7*
Cc1ccc2c(CSc3nncn3C)cc(=O)oc2c1C	1.3	6.8	-13.0	-11.6	-11.1	-7.6	.	.
O=C(N/N=C/c1ccc[nH]1)c1cc2ccccc2cc1O	-2.4	23.2	23.8	?	6.7	6.4	.	.
Cc1cc(-c2ccccc2)nc(N/N=C/c2ccc(O)cc2O)n1	56.7*	-5.3	4.0	63.0	63.9*	34.8	61.2*	70.3*
CCc1c(C)c2ccc(OCC(=O)NCC3CCC(C(=O)O)CC3)c(C)c2oc1=O (stereo not drawn)	-5.3	10.3	12.5	0.1	-7.5	2.8	.	.
COc1ccc(C(CNC(=O)Cc2cccs2)N(C)C)cc1 (stereo not drawn)	6.6	-4.3	-3.3	-3.4	4.8	6.5	.	.
Cc1nn(Cc2c(Cl)cccc2Cl)c(C)c1NC(=O)c1sc2ccccc2c1Cl	5.5	-34.3	-3.3	-3.3	-13.8	14.7	.	.
Cc1cccc(NC(=S)NC(=O)/C=C/c2ccco2)n1	21.2	.	-7.8	-1.2	57.0*	22.7	.	40.2*
COc1ccc(S(=O)(=O)N2CCCCC2)cc1NC(=O)c1ccc(Cl)nc1	2.9	5.1	.	.	11.9	5.2	.	.
O=C(Nc1ccc(N2CCN(C(=O)c3ccco3)CC2)c(Cl)c1)c1cccs1	19.5	16.4	1.7	40.4	57.8*	28.2	.	52.9*
COc1ccc(S(=O)(=O)n2nc(OC(=O)c3ccncc3)cc2N)cc1	16.2	0.2	-1.6	4.3	13.4	22.9	.	.
CCCC(=O)NC(=S)Nc1cccc(NC(=O)c2ccccc2Cl)c1	44.8*	2.0	2.4	12.9	53.5*	36.4	39.4*	44.0*
Clc1ccc(-c2nnc(NCc3ccccc3)c3ccccc23)cc1	54.2*	2.8	11.8	1.1	68.0*	31.9	56.8*	71.0*
O=C(NC1CCN(S(=O)(=O)c2ccccc2C(F)(F)F)CC1)c1ccco1	-9.2	2.6	0.7	-4.6	13.3	16.2	.	.
CC(=O)Nc1cccc(-c2cc(-c3c(Cl)cccc3Cl)no2)c1	44.0*	-60.4	39.8	6.8	61.4*	35.0	28.4	40.7*
COc1ccc(S(=O)(=O)N2CCC(C(=O)NCCN3CCOCC3)CC2)cc1	0.7	-13.8	3.6	-1.8	-7.0	-9.9	.	.
CCOC(=O)C(c1ccccc1)C(Nc1ccc(F)cc1)c1ccccn1 (stereo not drawn)	1.4	0.7	-11.6	19.2	32.7	21.4	.	.
CC(C)NC(=S)N/N=C/c1cc(Br)ccc1O	55.5*	-40.8	61.5*	-5.6	55.1*	39.1	-9.7	-5.6
Oc1c(Br)cc(Br)cc1C=Nc1ccc2c(c1)OCO2	66.4*	6.1	12.1	1.3	82.5*	36.0	51.5*	72.0*
SMILES	TIM10 inh	PfHsp90 set2	SKKanGAS inh	Calb FLC	tim23-1 inh	tim10-1 inh	tim10 confirm	tim23-1 conf
COc1cccc(C2=NCCc3cc4c(cc32)OCO4)c1OC	8.7	-1.7	13.6	-4.6	9.6	19.2	.	.
Nc1nnc(Sc2ccc(Cl)cc2[N+](=O)[O-])s1	3.1	23.4	-5.1	-5.6	-1.8	15.4	.	.
CCc1ccc(-c2cc(C(=O)N3N=C(C(F)F)CC3(O)C(F)F)c3ccccc3n2)cc1 (stereo not drawn)	48.5*	111.5*	17.3	24.9	53.7*	39.9	26.4	29.0
O=C(/C=C/Sc1ccccc1)c1ccccc1	59.2*	-50.0	10.1	22.2	66.5*	21.5	64.8*	80.8*
Cc1ccc(-c2cn(-c3ccccc3F)c(=S)[nH]2)cc1	44.6*	-16.3	2.5	-21.8	61.2*	28.7	46.8*	47.6*
CC[C@]1(c2ccccc2OC)ON(c2ccccc2C(F)(F)F)C1=O	40.4*	.	.	.	57.5*	25.4	68.5*	61.7*
CC(=O)n1c2ccccc2c2ccccc21	21.1	-24.0	-1.5	3.6	13.2	24.7	.	.
Cc1ccc(CNS(=O)(=O)c2ccc3c(c2)OCCO3)cc1	41.3*	25.3	-4.7	-1.7	55.5*	38.4	41.5*	46.2*
Cc1ccc(NC(=O)NC2CCCCCCC2)cc1C	-1.8	-14.4	.	-7.8	20.0	3.0	.	.
Cc1cc2cc(C=O)c(Cl)nc2cc1C	44.5*	7.3	1.0	-1.5	64.2*	34.3	28.1*	80.6*
Nc1cc2c(cc1Cl)-c1ccccc1C2=NO	.	9.6	.	.	.	.	.	.
O=C(c1ccc(Cl)cc1)C(CN1CCCCC1)c1ccccc1 (stereo not drawn)	57.6*	-47.6	-6.4	2.6	61.8*	19.0	62.7*	-44.5
CC(C)C(=NO)c1ccccc1	.	-6.6	.	.	.	.	.	.
CCc1sc(C(=O)Nc2ccc3c(c2)OCCO3)cc1Br	54.0*	5.2	1.0	40.6	78.7*	39.0	47.3*	84.9*
Cc1cc(C)c(C#N)c(N2CCOCC2)n1	-0.5	9.4	-6.9	22.2	1.8	-12.1	.	.
Nc1ccc(-c2nc(-c3ccccc3)nc3ccccc23)cc1	56.2*	-1.8	0.4	-4.5	66.7*	36.7	54.2*	57.0*
CC(CCN1C(Nc2ccccc2)=NC[C@@H]1C)c1ccccc1 (stereo partly drawn)	5.1	11.7	-2.0	-4.8	5.5	-9.9	.	.

Source: PubChem
